FMDV inh = antivirals against foot and mouth disease virus. 410,000 tested, 1.2% active. AID 1159524. Potency, µM (titrated, usually from 57.9 µM), inactives show at the top dose activity change, negative = inhibition, hits mostly inhibitors. FMDV antiviral cell-based qHTS; calls by dose curve; tested in HEK293T cells; note: read-out not given here; potency is the fitted concentration of half-maximal effect; nearly all actives have a fitted effect of over 45% in size
HCV inh = HCV inhibition. Huh7.5.1 HCVcc-Cre infection, luciferase reporter, 44 h. Potency, µM (series often up to 41.8 µM), inactives show at the top dose activity change, negative = inhibition, usual class: inhibitors. 340,000 tested, 3.4% active. AID 651820; note: potency is the fitted concentration of half-maximal effect
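Antiviral activity was scored by luciferase reporter output from cells infected with HCVcc-Cre (~0.5 moi) in presence of compound, 44 h infection period, cells seeded 1,000/well 4 h prior.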
HCMV inh = inhibitors of human cytomegalovirus | HFF cells, HCMV-luciferase reporter, 72 h; hits give low values | activity change, negative = inhibition, % at 57.5 µM | 410,000 tested, 4.5% active; in the data active = activity change below about -60%; inconclusive = no clear call, values can overlap the other calls; inactive = above about -39%
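Luciferase read-out from HCMV-luciferase-infected HFFs (MOI 1 PFU/cell) 72 h post infection at 37C; compounds added after 16 h cell attachment; activity normalized between buffer-only basal and Salinomycin (10uM) inhibitor controls.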
AmpC inh detg = blocks E. coli AmpC beta-lactamase in detergent assay; AmpC hydrolysis of nitrocefin, absorbance 480 nm, 0.01% Triton; 370,000 tested, 0.041% active; P00811; AID 485294; Potency, µM (highest dose often 114 µM), for inactives: at the highest dose activity change, negative = inhibition, most hits filed as inhibitors;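 note: potency is the fitted concentration of half-maximal effect; 0% = no-compound wells and -100% = no-enzyme wells; nearly all actives have a fitted effect of over 25% in size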
Target sequence (P00811 whole entry, looked up): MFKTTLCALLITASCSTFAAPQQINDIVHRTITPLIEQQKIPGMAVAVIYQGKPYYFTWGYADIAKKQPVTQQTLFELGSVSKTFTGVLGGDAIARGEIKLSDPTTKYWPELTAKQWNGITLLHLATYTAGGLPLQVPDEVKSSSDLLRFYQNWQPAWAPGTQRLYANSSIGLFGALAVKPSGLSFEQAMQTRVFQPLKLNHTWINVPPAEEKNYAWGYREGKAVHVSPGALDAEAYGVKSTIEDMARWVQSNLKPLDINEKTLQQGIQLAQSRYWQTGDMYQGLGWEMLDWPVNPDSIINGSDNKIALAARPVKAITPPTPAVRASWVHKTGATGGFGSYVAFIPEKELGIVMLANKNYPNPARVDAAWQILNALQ
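AmpC (5.3 nM in the dispensed reagent) in 20 mM phosphate pH 7.0 with 0.01% (detergent screen) or 0.0001% Triton X-100 was preincubated with compounds for 15 min at room temperature. Nitrocefin was then added from an 800 uM solution, and hydrolysis was followed at 480 nm.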
AmpC no deterg = inhibitors of E. coli AmpC beta-lactamase without detergent; 330,000 tested, 0.52% active; Potency, µM (top dose mostly 57.1 µM), inactives show at the highest dose activity change, negative = inhibition, hits mostly inhibitors; AmpC nitrocefin hydrolysis, absorbance 480 nm, 0.0001% Triton; P00811; AID 485341;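 note: potency is the fitted concentration of half-maximal effect; plate controls were no compound for no effect and no enzyme for full effect; nearly all actives have a fitted effect of over 20% in size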
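20 mM phosphate pH 7.0 + 0.01% (detergent screen) or 0.0001% Triton X-100; 5.3 nM AmpC reagent; cpd preinc 15 min RT; nitrocefin (800 uM stock) to start; A480 q20 s × 4 min; Activity was normalised to no-enzyme and no-compound control wells.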
Active calls of the source: *; ? = inconclusive; . = no result given; [ ] = dose if it differs, or a comment. Only some compounds are listed: those with a hit (about 7.3% of all), similar ones and a draw of the others. Unless noted, calls come from the whole dose curve; as a rule, active = well fitted curve in the direction sought with a large enough effect; inconclusive = small, poorly fitted or top-dose-only effect, or another doubt; inactive = no such curve, though single readings can be large; an effect the other way counts as inactive or inconclusive. Unless noted, % is set by controls: 0 for no effect and ±100 for the full control effect.

SMILES | FMDV inh | HCV inh | HCMV inh | AmpC inh detg | AmpC no deterg
CC(O)(COc1ccccc1)c1ccc2c(c1)CN(Cc1cccc3ncccc13)CCO2 (centres undefined) | -24% | . | . | . | .
Cc1cccc(Oc2ccc(N)cc2)c1 | 0% | ? | 61 | 0% | -13%
Cc1c(-c2ccccc2)oc2c(C(=O)N3CCN(c4ccc([N+](=O)[O-])cc4)CC3)cccc2c1=O | -25% | -27% | -61* | ? | 29%
O=C(Nc1ccc(S(=O)(=O)N2CCc3ccccc32)cc1)c1ccc2c(c1)OCO2 | -23% | ? | -85* | -1% | ?
O=C(Nc1ccc2oc(=O)ccc2c1)c1ccc(-c2ccccc2[N+](=O)[O-])o1 | -27% | ? | 52 | 2% | -19%
O=c1c2ccccc2nc(/C=C/c2cccc(Br)c2)n1CCCO | -27% | ? | -92* | ? | 148%
COc1cccc(-c2ccc(NC(=O)C3CCCN(Cc4cnn(C(C)C)c4)C3)cc2)c1 (centres undefined) | ? | 11µM* | -108* | -22% | 226%
Cc1ccc(-c2cn3nc(N4CCCC(C(=O)Nc5ccc(F)cc5)C4)sc3n2)cc1 (centres undefined) | -2% | . | 0 | -2% | .
COc1ccccc1Nc1nc(-c2sc(NC(=O)c3ccco3)nc2C)cs1 | 6% | ? | 1 | 2% | -16%
COc1cc(OC)cc(C(=O)Nc2nc(-c3nnn(-c4ccc(F)c(Cl)c4)c3C)ns2)c1 | -25% | . | -94* | -3% | .
COc1cccc(-c2cc(NC=O)c3ncc(-c4cc(OC)c(OC)c(OC)c4)n3c2)c1 | ? | . | -81* | . | .
CCOc1ccc(NC(=O)CN(Cc2ccccc2)S(=O)(=O)c2ccc3nc(C)sc3c2)cc1 | -11% | . | -26 | -6% | .
COC(=O)C=CC(=NNc1ccccc1)c1ccccc1 | -20% | 22µM* | 46 | . | .
O=C(CCN1C(=O)/C(=C/c2ccccc2)SC1=S)Nc1ccccn1 | -16% | -7% | -12 | -7% | -32%
COc1cc(C(C#N)N2N=C(c3ccccc3)CC2c2ccccc2)ccc1O (centres undefined) | 73% | -11% | 219 | 3% | -23%
O=C(Cc1ccc2c(c1)OCO2)NN=Cc1ccc([N+](=O)[O-])o1 | -19% | 10µM* | -39 | . | -22%
Cc1ccc(N2CCN(c3ccc(NCc4nc5ccccc5n4C)cc3)CC2)cc1 | 13% | ? | 19 | ? | -41%
COc1cccc(Nc2nc(C(N)Cc3ccc(C(F)(F)F)cc3)cs2)n1 (centres undefined) | 0% | . | -90* | . | .
O=C(c1cc2cc(Cl)ccc2[nH]1)N1CCc2ccccc2C1 | 38% | ? | 12 | 1% | -33%
Cc1ccc(S(=O)(=O)C(CNC(=O)C(=O)NCCc2ccc(Cl)cc2)c2cccs2)cc1 (centres undefined) | ? | . | -22 | -3% | .
OCCNCc1cc(Br)ccc1OCc1ccccc1 | -25% | -16% | -68* | ? | -1%
CCOc1ccc(NC(=O)C2CCCN(c3c(CC)c(C)nc4ncnn34)C2)cc1 (centres undefined) | ? | 13µM* | 31 | ? | 9%
C/C(=N\NC(=S)Nc1c(C)cccc1C)c1ccc(OC(F)F)cc1 | -9% | ? | -86* | -6% | -24%
CCOc1ccc(C(=O)NC(=S)NC2CCCC2)cc1[N+](=O)[O-] | ? | ? | -30 | ? | 10µM*
CCN(CC)S(=O)(=O)c1cccc(C(=O)N/N=C/c2ccc([N+](=O)[O-])o2)c1 | ? | ? | -61* | -14% | -42%
SMILES | FMDV inh | HCV inh | HCMV inh | AmpC inh detg | AmpC no deterg
Cc1c(C(=O)N2CCN(c3ccc([N+](=O)[O-])cc3)CC2)oc2ccccc12 | ? | ? | -21 | -9% | -27%
Cc1ccc(S(=O)(=O)N2CCC(C(=O)N3CCC[C@H]3C(=O)NCC(C)C)CC2)cc1 | 0% | 20% | -15 | 0% | 30%
OCCN(C=NC1=NN(c2cccc(C(F)(F)F)c2)CC1)CCO | 21% | -21% | -10 | -9% | 0%
CCCCCC(=O)N1C[C@@H](O)[C@H](n2cc(COC(=O)c3ccccc3)nn2)C[C@@H]1c1ccc(Cl)cc1 | -17% | . | 43 | . | .
O=C1CC(c2cccc(Br)c2)c2cc3c(cc2N1)CCC3 (centres undefined) | ? | ? | -65* | -4% | -1%
Clc1ccc(-c2c[n+](Cc3ccc(Br)cc3)c3n2CCCCC3)cc1 | 6% | 12% | -68* | 3% | 49%
Fc1ccccc1CNc1nc(-c2cccnc2)nc2ccccc12 | 3% | 35µM* | 12 | -4% | -35%
Cc1csc(NC(=O)C2CCN(S(=O)(=O)c3cccs3)CC2)n1 | ? | ? | ? | -12% | -33%
COc1ccc(CN2C(=O)C(CC(=O)NC3CC3)CC(C(=O)N3CCOCC3)=C2C)cc1 (centres undefined) | 0% | . | 21 | . | .
Cc1ccccc1-c1nc(S(=O)(=O)c2ccccc2)c(N2CCCC2)o1 | 24% | ? | -13 | . | -19%
COc1ccc(C=C(c2nc3ccccc3s2)c2nc3ccccc3s2)cc1O | -7% | ? | -83* | ? | -28%
COc1ccc(-c2ccc(NS(=O)(=O)c3ccc(NC(C)=O)cc3)cc2)nn1 | 16% | . | 23 | 6% | .
COc1ccc(S(=O)(=O)Nc2ccccc2OC)cc1NC(=O)CC1CC2CCC1C2 (centres undefined) | -10% | 6.3µM* | ? | -17% | -19%
CC1(C)S[C@@H]2[C@H](NC(=O)[C@H](N)c3ccc(O)cc3)C(=O)N2[C@H]1C(=O)O | -11% | ? | -40 | 35µM* | -23%
COc1ccc(C(=O)Nc2nc(-c3nnn(-c4ccc(C(C)C)cc4)c3C)ns2)cc1 | -10% | . | ? | -4% | .
CCCc1cc(NCc2ccccn2)n2nc(C)c(-c3ccccc3)c2n1 | -13% | ? | -95* | -2% | 44%
Cc1ccc(O)c(N=NC2=C(O)CC(C)(C)CC2=O)c1 | 22% | ? | -101* | 0% | -16%
Cc1ccc2nc(-c3cccc(Cl)c3)c(Cc3ccccc3C(F)(F)F)n2c1 | . | . | 46 | . | .
Cc1ccc(CNC(=O)C2CCCN(S(=O)(=O)c3ccc4c(ccn4C)c3)C2)cc1 (centres undefined) | -8% | . | -22 | -9% | .
CCC12CN3CC(C)(CN(C1)C3c1c(C)[nH]c3ccccc13)C2=O (centres undefined) | -26% | . | 7 | 15% | .
Cc1ccc(NC(=O)c2cc(-c3ccco3)on2)cc1C | 50% | -6% | -1 | -14% | -35%
COc1ccc(CCNc2nc(-c3sc(N)nc3C)cs2)cc1OC | 10µM* | -9% | -11 | ? | 38%
Cc1nc(CC(=O)Nc2nc(-c3ccccc3)cs2)cs1 | -2% | ? | -73* | -5% | -22%
COc1cccc(-c2cnc3c(NC=O)cc(-c4ccc(O)c(OC)c4)cn23)c1 | -23% | . | 72 | . | .
COc1ccc(CCn2c(=O)c3cccnc3n(CC(=O)Nc3ccc(C)cc3C)c2=O)cc1OC | 0% | . | 11 | 9% | .
Cn1cnc([N+](=O)[O-])c1NC(C)(C)C | -19% | 11% | -16 | ? | -4%

Bioassay records from PubChem BioAssay.
